The values below come from paper PMC9838217, “Structure of SALL4 zinc finger domain reveals link between AT-rich DNA binding and Okihiro syndrome”.

Changes are numbered by the printed parent chain.

What all share (test): HT-SELEX; high values mean tight binding
Settings in all cases: protein: recombinant; vector His6-GST; dsDNA, one strand shown

Assay [1] has as its target T1, SALL4 ZFC4 WT (HT-SELEX) (Mus musculus, UniProt Q8BX22 870-940).
T1 sequence: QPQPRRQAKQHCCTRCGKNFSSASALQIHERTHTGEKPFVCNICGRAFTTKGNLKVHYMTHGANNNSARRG
Summed up: (§1)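 In triplicate selections of up to 6 cycles, purified recombinant mouse SALL4 zinc finger cluster 4 (residues 870–940, 1 µg) was incubated 10 min at room temperature with library DNA (1.5 µg, then 200 ng) in 100 µl of 10 mM Tris–HCl pH 7.5, 50 mM NaCl, poly(dI-dC) and DTT, and complexes were captured on Ni2+ beads, washed and PCR-amplified. Sequencing was done on MiSeq with scanning for 6-mers. The binding signal is each canonical k-mer's read fraction, reported as fold change against the initial random library.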

The target of assay [2] is T2, SALL4 ZFC4 R900W (HT-SELEX) (Mus musculus, UniProt Q8BX22 870-940, R900W).
T2 sequence: T1 sequence with R31W
The method, boiled down: as §1

For assay [3], the target named is T3, SALL4 ZFC4 G921D (HT-SELEX) (Mus musculus, UniProt Q8BX22 870-940, G921D).
T3 sequence: T1 sequence with G52D
Summed up: as §1

For AGGACA, the binding signal in assay [1] was found to be 0.769 ± 0.0198 fold-change vs cycle 0; in assay [2] it was 0.906 ± 0.0391 fold-change vs cycle 0; in assay [3], 0.947 ± 0.0205 fold-change vs cycle 0.

For ATAAAA, the binding signal was found to be 3.85 ± 0.323 fold-change vs cycle 0 in assay [1], 2.43 ± 0.199 fold-change vs cycle 0 in assay [2] and 2.07 ± 0.279 fold-change vs cycle 0 in assay [3].

TCCAGA: the binding signal in assay [1] was determined as 0.807 ± 0.0459 fold-change vs cycle 0; in assay [2], 0.894 ± 0.029 fold-change vs cycle 0; in assay [3], 0.927 ± 0.0563 fold-change vs cycle 0.

In the case of CCTAGG, the binding signal in assay [1] is 0.46 ± 0.0474 fold-change vs cycle 0; in assay [2], 0.588 ± 0.0412 fold-change vs cycle 0; in assay [3] it was 0.669 ± 0.0278 fold-change vs cycle 0.

On to GGGGAA, for which the binding signal in assay [1] is 0.462 ± 0.0251 fold-change vs cycle 0; in assay [2] it was 0.532 ± 0.0365 fold-change vs cycle 0; in assay [3] it was 0.614 ± 0.0545 fold-change vs cycle 0.

With CTCAGA, the binding signal in assay [1] came out at 0.791 ± 0.0265 fold-change vs cycle 0; in assay [2], 0.909 ± 0.0246 fold-change vs cycle 0; in assay [3] it was 0.948 ± 0.031 fold-change vs cycle 0.

ATGAAA: the binding signal is 2.91 ± 0.152 fold-change vs cycle 0 in assay [1], 1.98 ± 0.0876 fold-change vs cycle 0 in assay [2] and 1.79 ± 0.147 fold-change vs cycle 0 in assay [3].

Consider ACTATA, for which the binding signal came out at 2.18 ± 0.121 fold-change vs cycle 0 in assay [1], 1.98 ± 0.101 fold-change vs cycle 0 in assay [2] and 1.76 ± 0.177 fold-change vs cycle 0 in assay [3].

Take CATGAG: the binding signal in assay [1] is 0.884 ± 0.0345 fold-change vs cycle 0; in assay [2], 0.992 ± 0.0188 fold-change vs cycle 0; in assay [3] it was 1.03 ± 0.0481 fold-change vs cycle 0.

As for ACTCGG, the binding signal in assay [1] was found to be 0.394 ± 0.0337 fold-change vs cycle 0; in assay [2], 0.467 ± 0.0183 fold-change vs cycle 0; in assay [3], 0.588 ± 0.0373 fold-change vs cycle 0.

As to CGATGA, the binding signal in assay [1] was 0.734 ± 0.0173 fold-change vs cycle 0; in assay [2], 0.797 ± 0.0326 fold-change vs cycle 0; in assay [3], 0.875 ± 0.0214 fold-change vs cycle 0.

Consider CCAAGC, for which the binding signal came out at 0.327 ± 0.034 fold-change vs cycle 0 in assay [1], 0.384 ± 0.0115 fold-change vs cycle 0 in assay [2] and 0.516 ± 0.0505 fold-change vs cycle 0 in assay [3].

ATCGAG: the binding signal turned out to be 0.776 ± 0.0249 fold-change vs cycle 0 in assay [1], 0.873 ± 0.0248 fold-change vs cycle 0 in assay [2] and 0.967 ± 0.0375 fold-change vs cycle 0 in assay [3].

On to CCAAGA, for which the binding signal was 0.78 ± 0.0182 fold-change vs cycle 0 in assay [1], 0.888 ± 0.03 fold-change vs cycle 0 in assay [2] and 0.931 ± 0.0131 fold-change vs cycle 0 in assay [3].

Take GACAAC: the binding signal in assay [1] amounted to 0.673 ± 0.0124 fold-change vs cycle 0; in assay [2], 0.798 ± 0.0444 fold-change vs cycle 0; in assay [3], 0.89 ± 0.0263 fold-change vs cycle 0.

Regarding AATCTA, the binding signal in assay [1] was found to be 2.03 ± 0.138 fold-change vs cycle 0; in assay [2], 2 ± 0.0814 fold-change vs cycle 0; in assay [3], 1.8 ± 0.18 fold-change vs cycle 0.

Turning to AAATTA, the results for the binding signal in assay [1], in assay [2] and in assay [3] were 3.81 ± 0.372 fold-change vs cycle 0, 2.45 ± 0.183 fold-change vs cycle 0 and 2.13 ± 0.261 fold-change vs cycle 0, respectively.

As to AAAGAA, the binding signal in assay [1] worked out at 1.95 ± 0.101 fold-change vs cycle 0; in assay [2] it was 2.12 ± 0.151 fold-change vs cycle 0; in assay [3], 1.8 ± 0.181 fold-change vs cycle 0.

ACACAT: the binding signal in assay [1] was 1.25 ± 0.0206 fold-change vs cycle 0; in assay [2] it was 1.33 ± 0.0439 fold-change vs cycle 0; in assay [3], 1.32 ± 0.0216 fold-change vs cycle 0.

Regarding GTTTCA, the binding signal in assay [1] stood at 1.26 ± 0.0534 fold-change vs cycle 0; in assay [2], 1.32 ± 0.0266 fold-change vs cycle 0; in assay [3] it was 1.31 ± 0.0949 fold-change vs cycle 0.

For ACAAAT, the binding signal in assay [1] was determined as 1.82 ± 0.0876 fold-change vs cycle 0; in assay [2] it was 1.76 ± 0.0787 fold-change vs cycle 0; in assay [3], 1.61 ± 0.106 fold-change vs cycle 0.

In the case of AAAACA, the binding signal worked out at 1.61 ± 0.0773 fold-change vs cycle 0 in assay [1], 1.67 ± 0.055 fold-change vs cycle 0 in assay [2] and 1.55 ± 0.0435 fold-change vs cycle 0 in assay [3].

On to GAGATC, for which the binding signal in assay [1] came to 0.836 ± 0.059 fold-change vs cycle 0; in assay [2] it was 0.953 ± 0.0609 fold-change vs cycle 0; in assay [3] it was 1.06 ± 0.0528 fold-change vs cycle 0.

For CTACCC, the binding signal is 0.454 ± 0.0263 fold-change vs cycle 0 in assay [1], 0.523 ± 0.00774 fold-change vs cycle 0 in assay [2] and 0.607 ± 0.0541 fold-change vs cycle 0 in assay [3].

Regarding CTACTA, the binding signal in assay [1] amounted to 1.31 ± 0.0478 fold-change vs cycle 0; in assay [2] it was 1.47 ± 0.0658 fold-change vs cycle 0; in assay [3], 1.39 ± 0.0974 fold-change vs cycle 0.

Consider ATTACC, for which the binding signal in assay [1] was 1.49 ± 0.0761 fold-change vs cycle 0; in assay [2], 1.51 ± 0.105 fold-change vs cycle 0; in assay [3], 1.43 ± 0.105 fold-change vs cycle 0.

Turning to AGATGG, the binding signal in assay [1] came to 0.853 ± 0.0339 fold-change vs cycle 0; in assay [2] it was 0.933 ± 0.00507 fold-change vs cycle 0; in assay [3] it was 0.962 ± 0.0157 fold-change vs cycle 0.

Consider AAGGTC, for which the binding signal in assay [1] came out at 0.725 ± 0.0449 fold-change vs cycle 0; in assay [2] it was 0.885 ± 0.0273 fold-change vs cycle 0; in assay [3], 0.943 ± 0.0196 fold-change vs cycle 0.

As for CACCTG, the binding signal in assay [1] stood at 0.456 ± 0.0357 fold-change vs cycle 0; in assay [2], 0.549 ± 0.0259 fold-change vs cycle 0; in assay [3] it was 0.631 ± 0.0331 fold-change vs cycle 0.

On to CGGATA, for which the binding signal is 0.674 ± 0.0155 fold-change vs cycle 0 in assay [1], 0.747 ± 0.0235 fold-change vs cycle 0 in assay [2] and 0.823 ± 0.043 fold-change vs cycle 0 in assay [3].
